# Results from PubChem BioAssay (EPA / NIEHS).
# Inconclusive results are not listed. Activity calls are given as the source filed them. The calls were made as follows: active = hit-call score of the fitted dose curve at least 0.9, where 1 is the maximum; inconclusive = response in the unintended direction; inactive = score below 0.9.
# Columns and labels:
# [1] = target: rat Catechol-O-Methyl Transferase (COMT), Comt (gene 24267) (UniProt P22734); test: NVS_ENZ_rCOMT: NovaScreen (NVS) Enzymatic Assay for rat Catechol-O-Methyl Transferase (COMT) (AID 2283235)
# Sequence of rat Catechol-O-Methyl Transferase (COMT), Comt (gene 24267) (P22734 whole entry, looked up): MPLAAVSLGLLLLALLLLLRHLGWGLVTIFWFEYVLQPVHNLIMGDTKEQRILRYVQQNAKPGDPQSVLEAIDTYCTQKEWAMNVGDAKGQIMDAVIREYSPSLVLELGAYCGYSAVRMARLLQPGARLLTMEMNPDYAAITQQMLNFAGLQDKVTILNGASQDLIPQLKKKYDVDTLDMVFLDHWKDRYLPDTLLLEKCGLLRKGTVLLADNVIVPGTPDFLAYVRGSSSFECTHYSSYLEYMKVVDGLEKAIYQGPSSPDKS
# Procedure, shortened: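 Cell-free enzyme activity with protein extracted from rat dorsal striatum, measured by HPLC with absorbance detection. Compounds screened at 25 uM in duplicate; actives then run in concentration-response up to 50 uM, loss of signal versus DMSO.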
# [2] = tested on: bovine Angiotensin II Receptor Type 2 (AT2), gene 407157; test: NVS_GPCR_bAT2: NovaScreen (NVS) G Protein-Coupled Receptor Assay for bovine Angiotensin II Receptor Type 2 (AT2) (AID 2283240)
# Procedure, shortened: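 Radioligand displacement on bovine cerebellar membranes, 1 hour incubation, filter-based scintillation counting; loss of signal vs DMSO. Duplicate single-point screen at 25 uM, then concentration-response to 50 uM maximum.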
# [3] = target: bovine Dopamine Receptor (DR), Non-selective Binding, DRD1 (gene 281125) (UniProt Q95136); test: NVS_GPCR_bDR_NonSelective: NovaScreen (NVS) G Protein-Coupled Receptor Assay for bovine Dopamine Receptor (DR), Non-selective Binding (AID 2283241)
# Sequence of bovine Dopamine Receptor (DR), Non-selective Binding, DRD1 (gene 281125) (Q95136 whole entry, looked up): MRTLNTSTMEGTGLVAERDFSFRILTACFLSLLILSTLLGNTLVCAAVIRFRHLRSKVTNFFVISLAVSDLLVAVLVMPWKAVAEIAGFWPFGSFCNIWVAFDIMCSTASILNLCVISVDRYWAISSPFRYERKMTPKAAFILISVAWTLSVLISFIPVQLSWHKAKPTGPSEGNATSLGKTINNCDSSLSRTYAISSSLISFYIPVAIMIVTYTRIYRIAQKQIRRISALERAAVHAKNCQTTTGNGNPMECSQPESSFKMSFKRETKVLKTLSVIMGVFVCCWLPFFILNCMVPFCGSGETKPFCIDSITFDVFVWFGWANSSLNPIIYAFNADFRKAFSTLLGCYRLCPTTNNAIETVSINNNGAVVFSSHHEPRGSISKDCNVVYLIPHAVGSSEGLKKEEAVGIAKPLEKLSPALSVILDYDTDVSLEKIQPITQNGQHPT
# Procedure, shortened: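 Bovine striatal membranes; radioligand displacement read by filtration and scintillation counting 1 h after dosing, loss of signal vs DMSO. Screened in duplicate at 25 uM, then concentration-response for hits.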
structure (smiles),measurement,setting,value
CC[C@H](C)C(=O)O[C@H]1C[C@H](O)C=C2C=C[C@H](C)[C@H](CC[C@@H](O)C[C@@H](O)CC(=O)O)[C@H]21,outcome,[1],inactive
CCCCCCCC/C=C\CCCCCCCC(=O)OC[C@@H](O)[C@H]1OC[C@H](O)[C@H]1O,outcome,[2],inactive
c1ccc(C(O[C@@H]2CCCN(CCc3ccc4c(c3)OCO4)C2)c2ccccc2)cc1,outcome,[2],inactive
same,AC50,[3],10.6 µM (active)
COS(C)(=O)=O,outcome,[3],inactive
